# Inconclusive results are not listed. Where a call stands in place of a potency, no number is given. Calls of active or inactive are those of the source. Calls come from the whole dose curve; as a rule, active = well fitted curve in the direction sought with a large enough effect; inconclusive = small, poorly fitted or top-dose-only effect, or another doubt; inactive = no such curve, though single readings can be large; an effect the other way counts as inactive or inconclusive.
# Columns and labels:
# [1] = test system: Zika virus NS2B-NS3 protease (unlinked complex); experiment: Primary screen GU Rhodamine qHTS for Zika virus inhibitors: Unlinked NS2B-NS3 protease assay (AID 1347159); note: nearly all actives have a fitted effect of over 60% in size
# How it was run: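 In dose–response format, inhibition of unlinked protease (25 nM) was measured with 1.5 microM bis-peptide Rhodamine110 substrate. Aprotinin served as the intraplate control.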
# [2] = test system: Zika virus NS2B-NS3 protease (linked construct); experiment: Primary screen NINDS Rhodamine qHTS for Zika virus inhibitors (AID 1347160); note: nearly all actives have a fitted effect of over 55% in size
# How it was run: (§1)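 Each compound, titrated, sat 15 min with 25 nM linked protease before 1.5 microM Rhodamine110 substrate went in. Fluorescence gain over the next 15 min, in pH 8.0 Tris with Tween 20, gave Hill-fitted curves.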
# [3] = Confirmatory screen NINDS Rhodamine qHTS for Zika virus inhibitors (AID 1347161);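 note: purified Zika NS2B-NS3 protease with linked NS2B cofactor domain and Rhodamine110 peptide substrate; series mostly up to about 110 µM; nearly all actives have a fitted effect of over 60% in size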
# How it was run: as §1
# [4] = HepG2 cells viability qHTS for Zika virus inhibitors (AID 1347168); note: potency is the fitted concentration of half-maximal effect
# How it was run: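 To flag cytotoxic protease inhibitors, viability is measured by ATP-dependent luminescence (CellTiter Glo) after cells attached overnight receive compound for 24 to 48 hours in DMEM with 4% FBS.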
SMILES,Potency [1],Potency [2],Potency [3],Potency [4]
CNC(=O)c1cc(Oc2ccc(NC(=O)Nc3cc(C(C)(C)C)nn3-c3ccc4ncccc4c3)c(F)c2)ccn1,inactive,inactive,,
COc1cc2nccc(Oc3ccc(NC(=O)C4(C(=O)Nc5ccc(F)cc5)CC4)cc3)c2cc1OC,inactive,inactive,,
O=C(c1ccc(Nc2nccc(-c3cc4ccccc4s3)n2)cc1)N1CCC(N2CCCC2)CC1,inactive,inactive,,
CNC(=O)c1ccc(N2C(=S)N(c3cnc(C#N)c(C(F)(F)F)c3)C(=O)C23CCC3)cc1F,inactive,inactive,,
COc1cccc(Nc2c(C(N)=O)cnc3c(C)cc(S(=O)(=O)c4cccc(C(=O)N(C)C)c4)cc23)c1,inactive,inactive,,
CN(C)Cc1c(C(=O)NCCOc2ccc(C(=O)NO)cc2)oc2ccccc12,inactive,inactive,,
NC(=O)c1c(OCc2c(F)cc(Br)cc2F)nsc1NC(=O)NCCCCN1CCCC1,inactive,inactive,,
CNc1nccc(-c2cccnc2Oc2cc(C(=O)Nc3cccc(C(F)(F)F)c3)ccc2C)n1,inactive,inactive,,
CC(C)c1nn(-c2c(Cl)cccc2Cl)c2nc(Cc3ccc(OCCO)cc3)[nH]c(=O)c12,inactive,inactive,,
Fc1cc(-c2cccc3ncc(-c4cnn(C5CCNCC5)c4)nc23)cc(F)c1CN1CCOCC1,inactive,inactive,,
Nc1cccc(-c2cc3c(Oc4cccc(O)c4)ncnc3[nH]2)c1,inactive,inactive,,
N#CCNC(=O)c1ccc(-c2ccnc(Nc3ccc(N4CCOCC4)cc3)n2)cc1,inactive,inactive,,
c1nc2nc(Nc3ccc(N4CCOCC4)cc3)nc(NC3CCCCC3)c2[nH]1,inactive,inactive,,
CN1CCC(CNc2ccc3ncc(-c4cccc(OC(F)(F)F)c4)n3n2)CC1,inactive,inactive,inactive,11.7 µM (active)
Cc1cc(Nc2ncnc3ccc(-c4ccc(CNCCS(C)(=O)=O)o4)cc23)ccc1Oc1ccn2ncnc2c1,,inactive,,
